Screening data: PubChem, The Scripps Research Institute Molecular Screening Center
TEAD-YAP inh = TEAD-YAP interaction inhibition. hit rate 1.4% among 640,000. HEK-TIYL cells, TEAD-Gal4/YAP UAS-luciferase luminescence. AID 1259422. inhibition, % at 9.12 µM; in the data active = inhibition above about 32%
GPR151 ag = human GPR151 activation | activation, % at 11.2 µM | PathHunter beta-arrestin GPR151 cells, luminescence | Q8TDV0 | hit rate 1% among 650,000; in the data active = activation above about 4.9%
Target sequence (Q8TDV0 whole entry, looked up): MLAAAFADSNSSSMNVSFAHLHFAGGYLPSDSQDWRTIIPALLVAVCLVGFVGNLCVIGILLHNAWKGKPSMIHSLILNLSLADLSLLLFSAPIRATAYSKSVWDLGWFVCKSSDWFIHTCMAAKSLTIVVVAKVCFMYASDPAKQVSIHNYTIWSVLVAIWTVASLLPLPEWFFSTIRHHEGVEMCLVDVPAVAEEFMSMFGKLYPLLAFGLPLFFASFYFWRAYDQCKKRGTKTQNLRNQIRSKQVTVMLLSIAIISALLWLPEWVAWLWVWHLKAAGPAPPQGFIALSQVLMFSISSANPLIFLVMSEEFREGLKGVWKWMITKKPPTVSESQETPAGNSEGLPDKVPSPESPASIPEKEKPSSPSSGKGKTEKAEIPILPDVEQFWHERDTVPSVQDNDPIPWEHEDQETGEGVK
MITF inh = inhibitors of human MITF; inhibition, % at 2.6 µM; AlphaScreen MITF homodimerization, bead proximity signal; hit rate 0.91% among 650,000; in the data active = inhibition above about 50%
FBW7 activator = human FBW7 E3 ligase activation, primary screen; AlphaScreen FBW7–phospho-cyclin E peptide binding, activator screen; AID 1259310; normalized activity (activation), % at 26.1 µM; hit rate 0.13% among 650,000; in the data active = normalized activity above about 1.9%;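 note: purified mutant Fbw7 with reduced substrate affinity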
Numbers stand for hits. In the library only some 3.4% were active in any assay of this set; here they are far more common.

What do the screens show for `Nc1cccc(-c2nc(NCCCN3CCCC3=O)c3ncn(-c4ccccc4)c3n2)c1`?
TEAD-YAP inh: 59; GPR151 ag: inactive; MITF inh: inactive; FBW7 activator: inactive

How did CCOC(=O)c1ccc(OCCCNCc2ccco2)cc1 do in these assays?
TEAD-YAP inh: inactive; GPR151 ag: inactive; MITF inh: inactive; FBW7 activator: inactive

Results for CCOC(=O)c1c(C)oc2c1cc(NS(=O)(=O)c1ccc(OC)cc1)c1ccccc12 ?
TEAD-YAP inh: 51.2; GPR151 ag: inactive; MITF inh: inactive; FBW7 activator: inactive

What do the screens show for `COc1ccccc1Nc1nc(-c2cccc(NC(C)=O)c2)cs1`?
TEAD-YAP inh: inactive; GPR151 ag: inactive; MITF inh: inactive; FBW7 activator: inactive

How did Cc1ncn(-c2ccc(Nc3ncc4cccc(-c5cccc6c5ccn6C)c4n3)cc2)n1 do in these assays?
TEAD-YAP inh: inactive; GPR151 ag: inactive; MITF inh: inactive; FBW7 activator: inactive

What do the screens show for `CN(C)c1ccc(-c2nc3cc(N)ccc3o2)cc1`?
TEAD-YAP inh: 79.2; GPR151 ag: inactive; MITF inh: inactive; FBW7 activator: inactive

What do the screens show for `Cc1ncn(-c2ccc(Nc3ncc4cccc(-c5ccn(C)n5)c4n3)cc2)n1`?
TEAD-YAP inh: 62.1; GPR151 ag: inactive; MITF inh: inactive; FBW7 activator: inactive

Results for CN(C)c1ccc(/C=C2\N=C(c3ccccc3F)OC2=O)cc1 ?
TEAD-YAP inh: inactive; GPR151 ag: inactive; MITF inh: inactive; FBW7 activator: inactive

What do the screens show for `CCC(Sc1nc2cc(OC)c(OC)cc2c(=O)n1CCc1ccc(Cl)cc1)C(=O)Nc1cccc(Cl)c1` (stereo not drawn)?
TEAD-YAP inh: inactive; GPR151 ag: inactive; MITF inh: inactive; FBW7 activator: inactive

What do the screens show for `Cn1c2ccccc2c2cnn(CC(=O)NCCCN3CCCCCC3)c(=O)c21`?
TEAD-YAP inh: inactive; GPR151 ag: inactive; MITF inh: inactive; FBW7 activator: inactive

How did Brc1cccc(-c2nc(-c3ccccn3)no2)c1 do in these assays?
TEAD-YAP inh: 73; GPR151 ag: inactive; MITF inh: inactive; FBW7 activator: inactive

What do the screens show for `COc1ccc(OC)c(NC(=O)c2cnc(N3CCN(c4ccccc4OC)CC3)c3ccccc23)c1`?
TEAD-YAP inh: 40; GPR151 ag: inactive; MITF inh: inactive; FBW7 activator: inactive

What do the screens show for `O=c1oc2cc(O)ccc2cc1-c1nc(-c2ccccc2)cs1`?
TEAD-YAP inh: inactive; GPR151 ag: inactive; MITF inh: inactive; FBW7 activator: inactive

Results for COc1ccc(C)cc1-n1c(C)cc(/C=C2/C(=N)N3C=CSC3=NC2=O)c1C ?
TEAD-YAP inh: 51.2; GPR151 ag: inactive; MITF inh: inactive; FBW7 activator: inactive

What do the screens show for `CCCCOC(=O)c1cccc(NC(=O)COc2ccc(Br)cc2Br)c1`?
TEAD-YAP inh: 57.7; GPR151 ag: inactive; MITF inh: inactive; FBW7 activator: inactive

What do the screens show for `CCOC(=O)C1CCCN(C(=S)Nc2cc(Cl)ccc2OC)C1` (stereo not drawn)?
TEAD-YAP inh: inactive; GPR151 ag: inactive; MITF inh: inactive; FBW7 activator: inactive

What do the screens show for `COc1ccccc1C(=O)N1CCN(c2ccccc2OC)CC1`?
TEAD-YAP inh: inactive; GPR151 ag: inactive; MITF inh: inactive; FBW7 activator: inactive

Results for CCN1C=C(C(=O)OC)C(c2cccc(OCc3ccccc3)c2)C(C(=O)OC)=C1 ?
TEAD-YAP inh: inactive; GPR151 ag: inactive; MITF inh: inactive; FBW7 activator: 2.0

What do the screens show for `COC(=O)c1ccc(-c2nc3cc(N)ccc3o2)cc1`?
TEAD-YAP inh: 72.2; GPR151 ag: inactive; MITF inh: inactive; FBW7 activator: inactive

What do the screens show for `CCCNc1nc(-c2ccc(C(N)=O)cc2)nc2c1ncn2-c1ccccc1`?
TEAD-YAP inh: 52; GPR151 ag: inactive; MITF inh: inactive; FBW7 activator: inactive

What do the screens show for `CC1CCCN(S(=O)(=O)c2ccc(NC(=O)/C=C/c3ccco3)cc2)C1` (stereo not drawn)?
TEAD-YAP inh: 41; GPR151 ag: inactive; MITF inh: inactive; FBW7 activator: inactive

Results for O=NN(CCc1ccncc1)c1ccc(OCc2ccccc2)cc1 ?
TEAD-YAP inh: 38; GPR151 ag: inactive; MITF inh: inactive; FBW7 activator: inactive

Results for C=CCN1C(=O)/C(=C/c2ccco2)S/C1=N/S(=O)(=O)c1cccs1 ?
TEAD-YAP inh: inactive; GPR151 ag: inactive; MITF inh: inactive; FBW7 activator: inactive

Results for CCn1c(SCC(=O)N2CCCC2)nnc1-c1c[nH]c2ccccc12 ?
TEAD-YAP inh: inactive; GPR151 ag: inactive; MITF inh: inactive; FBW7 activator: inactive

How did COc1ccc(C(=O)Nc2c3c(nn2-c2ccc(Oc4ccccc4)cc2)CSC3)cc1 do in these assays?
TEAD-YAP inh: inactive; GPR151 ag: inactive; MITF inh: inactive; FBW7 activator: inactive

How did COc1ccccc1N1C[C@@H]2C[C@@H](c3ccncc3)N3CCC[C@@]23C1=O do in these assays?
TEAD-YAP inh: inactive; GPR151 ag: inactive; MITF inh: inactive; FBW7 activator: inactive

Results for CC(=O)N(/N=C1\Sc2ccccc2C1=O)c1ccccc1I ?
TEAD-YAP inh: 76; GPR151 ag: inactive; MITF inh: inactive; FBW7 activator: inactive

How did O=C(Nc1ccc(O)cc1)c1ccccc1Br do in these assays?
TEAD-YAP inh: 75.7; GPR151 ag: inactive; MITF inh: inactive; FBW7 activator: inactive
